Counter-ions that a name gives are not always drawn. ± gives the standard deviation or the standard deviation of the averaged measurements.
What was measured:
Settings in all cases: 25 µM; exposure: 24-48 hpf
[1] = system: Danio rerio Tg(wt1b:EGFP) embryo, pronephros; assay: glomerular separation, fold change vs DMSO control; higher = glomeruli further apart (abnormal)
In short: (§1)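 Each feature value is a fold change relative to the mean of same-day DMSO-treated embryos. Embryos of the Tg(wt1b:EGFP) zebrafish line, dechorionated, received 25 μM compound in 0.5% DMSO from 24 to 48 hpf at 28.5°C, in HEPES-buffered E3 with 0.003% PTU. Distances and angles were computed by a Fiji macro from 16 manually set reference points on maximum projections of dorsal pronephros images, and values beyond 2 SD of the feature mean were removed.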

[2] = system: Danio rerio Tg(wt1b:EGFP) embryo, pronephros; assay: glomerular width (mean of left and right), fold change vs DMSO control; higher = wider glomerulus
In short: as §1

[3] = system: Danio rerio Tg(wt1b:EGFP) embryo, pronephros; assay: fraction of imaged embryos annotated as normal kidney; higher = less nephrotoxic; extreme values may be limits of the assay
In short: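 Zebrafish embryos carrying Tg(wt1b:EGFP) were dechorionated and exposed to 25 μM compound (0.5% DMSO) between 24 and 48 hpf at 28.5°C. Their pronephroi were imaged by widefield fluorescence, and each embryo was classed by hand from maximum projections. The measure is the fraction of embryos per treatment falling in the normal-kidney category.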

[4] = system: Danio rerio Tg(wt1b:EGFP) embryo, pronephros; assay: pronephric angle neck segment to proximal convoluted tubule (mean of left and right), fold change vs DMSO control; higher = larger pronephric angle
In short: as §1

SMILES | glomerular separation [1] | glomerular width [2] | fraction of imaged embryos annotated as normal kidney [3] | pronephric angle neck segment [4]
N[C@@H]1C[C@H]1c1ccccc1 [Tranylcypromine hydrochloride] | 1.03 ± 0.28 | 1.021 ± 0.0055 | 0.727 | 1.01 ± 0.038
COc1ccc(Cc2nccc3cc(OC)c(OC)cc23)cc1OC [Papaverine hydrochloride] | 0.972 ± 0.22 | 1.04 ± 0.065 | 0.833 | 0.968 ± 0.018
CCN[C@@H](C)Cc1cccc(C(F)(F)F)c1 [Dexfenfluramine hydrochloride] | 0.736 ± 0.23 | 1.04 ± 0.037 | 0.917 | 1.01 ± 0.03
C[N+]1(C)[C@@H]2CC[C@H]1C[C@@H](OC(=O)C(CO)c1ccccc1)C2 (some centres not stated) [Methylatropine nitrate] | 1.01 ± 0.39 | 0.936 ± 0.028 | 0.917 | 1.06 ± 0.017
CC(C)(N)Cc1ccccc1 [Phentermine hydrochloride] | 0.886 ± 0.21 | 0.981 ± 0.035 | 0.917 | 0.979 ± 0.031
C=C1C[C@@H]2[C@H](CC[C@]3(C)C(=O)CC[C@@H]23)[C@@]2(C)C=CC(=O)C=C12 [Exemestane] | 0.893 ± 0.38 | 0.932 ± 0.065 | 0.727 | 1.25 ± 0.036
CN[C@@H]1C[C@@H](c2ccc(Cl)c(Cl)c2)c2ccccc21 [Indatraline hydrochloride] | 0.788 ± 0.28 | 1.04 ± 0.011 | 0.833 | 0.9756 ± 0.0089
COc1ccc(CCN)cc1OC [Homoveratrylamine] | 1.13 ± 0.38 | 0.994 ± 0.012 | 0.75 | 0.972 ± 0.021
CC(=O)OC1CN2CCC1CC2 (configuration not stated) [Aceclidine Hydrochloride] | 0.978 ± 0.38 | 1.053 ± 0.01 | 0.917 | 0.99 ± 0.044
CNC(C)(C)Cc1ccccc1 [Mephentermine hemisulfate] | 0.946 ± 0.41 | 1.08 ± 0.036 | 1 | 0.991 ± 0.081
c1ccc2c(c1)Nc1ccccc1S2 [Phenothiazine] | 1.35 ± 0.6 | 0.851 ± 0.062 | 0.75 | 1.101 ± 0.002
CC(C)C[C@H](CN)CC(=O)O [Pregabalin] | 1.1 ± 0.25 | 0.9518 ± 0.0028 | 0.917 | 1.03 ± 0.03
C[C@@H]1CC[C@H]2[C@@H](C)C(=O)O[C@@H]3O[C@@]4(C)CC[C@@H]1[C@]32OO4 [Artemisinin] | 0.996 ± 0.38 | 0.9517 ± 0.0011 | 1 | 1.05 ± 0.054
CC(C)c1cccc(C(C)C)c1O [Propofol] | 0.693 ± 0.2 | 1.02 ± 0.021 | 0.75 | 1.02 ± 0.14
CCN(CC)C(C)C(=O)c1ccccc1 (configuration not stated) [Amfepramone hydrochloride] | 0.872 ± 0.24 | 0.97173 ± 0.00026 | 0.917 | 1.01 ± 0.0072
C=CC[C@]1(O)CC[C@H]2[C@@H]3CCC4=CC(=O)CCC4=C3C=C[C@@]21C [Altrenogest] | 1.44 ± 0.77 | 1.07 ± 0.0053 | 0.333 | 0.981 ± 0.072
NC(=O)C[S+]([O-])C(c1ccccc1)c1ccccc1 (configuration not stated) [Modafinil] | 1.04 ± 0.25 | 1.09 ± 0.073 | 0.5 | 1 ± 0.041
C[C@]12N[C@H](Cc3ccccc31)c1ccccc12 [Dizocilpine maleate] | 0.888 ± 0.31 | 1.03 ± 0.077 | 0.917 | 0.978 ± 0.071
C#C[C@]1(O)CC[C@H]2[C@@H]3CCC4=CC(=O)CCC4=C3C=C[C@@]21CC [Gestrinone] | 1.64 ± 0.91 | 1.119 ± 0.0059 | 0.417 | 1.03 ± 0.038
C[C@@H]1CN([C@H]2CC[C@](C#N)(c3ccc(F)cc3)CC2)CC[C@]1(C(=O)O)c1ccccc1 [Levocabastine hydrochloride] | 1.19 ± 0.32 | 1.06 ± 0.034 | 0.917 | 0.959 ± 0.011
C[C@]12COC(=O)C[C@@H]1CC[C@@H]1[C@@H]2CC[C@@]2(C)[C@H]1CC[C@]2(C)O [Oxandrolone] | 0.832 ± 0.35 | 1.1 ± 0.05 | 0.917 | 1.01 ± 0.036
C[N+](C)(C)CCCCCCCCCC[N+](C)(C)C [Decamethonium bromide] | 1.04 ± 0.55 | 1.01 ± 0.041 | 0.727 | 1.02 ± 0.021
C[C@]12CC[C@H](O)C[C@H]1CC[C@@H]1[C@@H]2C[C@@H](O)[C@]2(C)[C@@H](C3=CC(=O)OC3)CC[C@]12O [Digoxigenin] | 0.711 ± 0.21 | 0.994 ± 0.017 | 0.917 | 0.9639 ± 0.0077
CNC(=O)Oc1ccc2c(c1)[C@]1(C)CCN(C)[C@@H]1N2C [Eserine hemisulfate salt] | 1.12 ± 0.17 | 1 ± 0.0036 | 1 | 0.981 ± 0.013
Fc1ccc(C(OCCN2CCN(CCCc3ccccc3)CC2)c2ccc(F)cc2)cc1 | 5.45 ± 2.3 | 0.737 ± 0.028 | 0 | 1.02 ± 0.097
CCN(C(C)=O)c1cccc(-c2ccnc3c(C#N)cnn23)c1 [Zaleplon] | 0.976 ± 0.47 | 0.943 ± 0.034 | 0.833 | 1.03 ± 0.027
C[C@H](N)[C@H](O)c1ccc(O)c(O)c1 [Levonordefrin] | 1.13 ± 0.33 | 1.04 ± 0.016 | 0.667 | 0.982 ± 0.012
c1ccc2c(c1)OCC(C1=NCCN1)O2 (configuration not stated) [Idazoxan hydrochloride] | 0.851 ± 0.4 | 0.99138 ± 0.00087 | 0.833 | 1.02 ± 0.021
